Hit rate of the full screen: of about 5,500 compounds, about 2,000 (36%) were called active. About 18% were inconclusive and are not listed. This is one part of the list. A number with no mark means an inactive call. No stated cut-off is given here; in the data, active means normalized growth mostly below about 0.91 (no sharp cut-off); inconclusive means no clear call, values can overlap the other calls; inactive means mostly above about 0.92.
Test: chemical genetic growth profiling, strain panel (AID 1159580);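 further: tested at 20 µM; growth read once vehicle control cultures reached saturation at 30 °C; 1 = growth at the plate median or of vehicle wells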
Settings: growth OD
[1] = S. cerevisiae deletion strains, locus YAL013W, strain DEP1, stronger effect = lower value
[2] = S. cerevisiae deletion strains, locus YBR229C, strain ROT2, stronger effect = lower value
[3] = S. cerevisiae deletion strains, locus YDL101C, strain DUN1, stronger effect = lower value
[4] = S. cerevisiae deletion strains, locus YDL134C, strain PPH21, stronger effect = lower value
[5] = S. cerevisiae deletion strains, locus YDR150W, strain NUM1, stronger effect = lower value
[6] = S. cerevisiae deletion strains, locus YEL061C, strain CIN8, stronger effect = lower value
[7] = S. cerevisiae deletion strains, locus YGR078C, strain PAC10, stronger effect = lower value
[8] = S. cerevisiae deletion strains, locus YHR030C, strain SLT2, stronger effect = lower value
[9] = S. cerevisiae deletion strains, locus YJR043C, strain POL32, stronger effect = lower value
[10] = S. cerevisiae deletion strains, locus YJR075W, strain HOC1, stronger effect = lower value
[11] = S. cerevisiae deletion strains, locus YKL190W, strain CNB1, stronger effect = lower value
[12] = S. cerevisiae deletion strains, locus YLR039C, strain RIC1, stronger effect = lower value
[13] = S. cerevisiae deletion strains, locus YLR058C, strain SHM2 (second series), stronger effect = lower value
[14] = S. cerevisiae deletion strains, locus YLR085C, strain ARP6, stronger effect = lower value
[15] = S. cerevisiae deletion strains, locus YLR262C, strain YPT6, stronger effect = lower value
[16] = S. cerevisiae deletion strains, locus YML094W, strain GIM5, stronger effect = lower value
[17] = S. cerevisiae deletion strains, locus YMR219W, strain ESC1, stronger effect = lower value
[18] = S. cerevisiae deletion strains, locus YMR263W, strain SAP30, stronger effect = lower value
[19] = S. cerevisiae deletion strains, locus YMR307W, strain GAS1, stronger effect = lower value
[20] = S. cerevisiae deletion strains, locus YNL128W, strain TEP1, stronger effect = lower value
[21] = S. cerevisiae deletion strains, locus YNL153C, strain GIM3, stronger effect = lower value
[22] = S. cerevisiae deletion strains, locus YNL298W, strain CLA4 (second series), stronger effect = lower value
[23] = S. cerevisiae deletion strains, locus YNL322C, strain KRE1, stronger effect = lower value
[24] = S. cerevisiae deletion strains, locus YNR030W, strain Alg12, stronger effect = lower value
[25] = S. cerevisiae deletion strains, locus YOL006C, strain TOP1, stronger effect = lower value
[26] = S. cerevisiae deletion strains, locus YPL055C, strain LGE1, stronger effect = lower value
[27] = S. cerevisiae deletion strains, locus YPL241C, strain CIN2, stronger effect = lower value
[28] = S. cerevisiae deletion strains, locus YPR135W, strain CTF4, stronger effect = lower value

## CC(=O)CC(=O)Nc1ccccc1Cl
[1]
  normalized growth: 1
[2]
  normalized growth: 0.997
[3]
  normalized growth: 0.979
[4]
  normalized growth: 0.998
[5]
  normalized growth: 0.97
[6]
  normalized growth: 1.02
[7]
  normalized growth: 0.993
[8]
  normalized growth: 0.966
S. cerevisiae deletion strains, locus YJL187C, strain SWE1, stronger effect = lower value
  normalized growth: 0.995
[9]
  normalized growth: 0.982
[10]
  normalized growth: 1.03
[11]
  normalized growth: 1.01
[12]
  normalized growth: 0.993
[13]
  normalized growth: 1.01
[14]
  normalized growth: 0.967
[15]
  normalized growth: 1.02
[16]
  normalized growth: 1.02
[17]
  normalized growth: 0.993
[18]
  normalized growth: 0.999
[19]
  normalized growth: 0.947
[20]
  normalized growth: 0.987
[21]
  normalized growth: 1.02
[22]
  normalized growth: 1
[23]
  normalized growth: 0.992
[24]
  normalized growth: 1
[25]
  normalized growth: 1.01
[26]
  normalized growth: 1
[27]
  normalized growth: 0.978
[28]
  normalized growth: 0.925
S. cerevisiae strains, strain wild type, stronger effect = lower value
  normalized growth: 0.971

## CN1CCc2cccc(Cl)c2CC1
[1]
  normalized growth: 0.986
S. cerevisiae deletion strains, locus YAL040C, strain CLN3, stronger effect = lower value
  normalized growth: 1
S. cerevisiae deletion strains, locus YCL061C, strain MRC1 (second series), stronger effect = lower value
  normalized growth: 1.01
S. cerevisiae deletion strains, locus YDR363W, strain ESC2, stronger effect = lower value
  normalized growth: 1
S. cerevisiae deletion strains, locus YER002W, strain NOP16, stronger effect = lower value
  normalized growth: 1
[10]
  normalized growth: 0.993
[19]
  normalized growth: 1.01
S. cerevisiae deletion strains, locus YNL175C, strain NOP13, stronger effect = lower value
  normalized growth: 1.01
S. cerevisiae deletion strains, locus YNL197C, strain WHI3, stronger effect = lower value
  normalized growth: 1.01
S. cerevisiae deletion strains, locus YNL224C, strain SQS1, stronger effect = lower value
  normalized growth: 1
[23]
  normalized growth: 1
S. cerevisiae deletion strains, locus YOR083W, strain WHI5 (second series), stronger effect = lower value
  normalized growth: 1.01
[26]
  normalized growth: 0.998

## Cc1cccc2c1N(C(=S)Nc1ccccc1Cl)CCC2
[1]
  normalized growth: 0.966
[2]
  normalized growth: 0.821 (active)
S. cerevisiae deletion strains, locus YCL061C, strain MRC1, stronger effect = lower value
  normalized growth: 0.898 (active)
[3]
  normalized growth: 0.972
[4]
  normalized growth: 0.911 (active)
[5]
  normalized growth: 1.01
[6]
  normalized growth: 0.845 (active)
[7]
  normalized growth: 0.907 (active)
S. cerevisiae deletion strains, locus YGR229C, strain SMI1, stronger effect = lower value
  normalized growth: 0.997
[8]
  normalized growth: 0.331 (active)
S. cerevisiae deletion strains, locus YHR087W, strain rtc3, stronger effect = lower value
  normalized growth: 0.787 (active)
[9]
  normalized growth: 0.997
[10]
  normalized growth: 0.876 (active)
[11]
  normalized growth: 0.648 (active)
[12]
  normalized growth: 0.439 (active)
[13]
  normalized growth: 0.95
[14]
  normalized growth: 0.602 (active)
[15]
  normalized growth: 0.406 (active)
[16]
  normalized growth: 0.712 (active)
[17]
  normalized growth: 0.851 (active)
[18]
  normalized growth: 0.915
[19]
  normalized growth: 0.219 (active)
[20]
  normalized growth: 0.914
[21]
  normalized growth: 0.913 (active)
[22]
  normalized growth: 0.582 (active)
[23]
  normalized growth: 0.989
[24]
  normalized growth: 0.906
[25]
  normalized growth: 0.508 (active)
[26]
  normalized growth: 0.93
[27]
  normalized growth: 0.859
[28]
  normalized growth: 0.273 (active)

Source: PubChem BioAssay AID1159580 (chemical genetic matrix, 2015)
